Where “and” joins values, the source holds several entries; their conditions need not be identical. Equal values may be shown once. Inconclusive results are not listed. A structure can be active in one record and inactive in another. Calls of active or inactive are those of the source. Rule for the calls: active = hit-call score of the fitted dose curve at least 0.9, where 1 is the maximum; inconclusive = response in the unintended direction; inactive = score below 0.9.
What follows are compounds tested against rat Neonicotinoid receptor (NNR), Chrna7 (gene 25302) (UniProt Q05941) (assay: NVS_LGIC_rNNR_BungSens: NovaScreen (NVS) Ligand-Gated Ion Channel Assay for rat Neonicotinoid receptor (NNR) (AID 2283315)).
Procedure, shortened: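 Radioligand displacement binding on rat cortical membranes, 2.5 h incubation, filtration and scintillation counting. Loss of specific binding fitted relative to DMSO.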

Sequence of rat Neonicotinoid receptor (NNR), Chrna7 (gene 25302) (Q05941 whole entry, looked up): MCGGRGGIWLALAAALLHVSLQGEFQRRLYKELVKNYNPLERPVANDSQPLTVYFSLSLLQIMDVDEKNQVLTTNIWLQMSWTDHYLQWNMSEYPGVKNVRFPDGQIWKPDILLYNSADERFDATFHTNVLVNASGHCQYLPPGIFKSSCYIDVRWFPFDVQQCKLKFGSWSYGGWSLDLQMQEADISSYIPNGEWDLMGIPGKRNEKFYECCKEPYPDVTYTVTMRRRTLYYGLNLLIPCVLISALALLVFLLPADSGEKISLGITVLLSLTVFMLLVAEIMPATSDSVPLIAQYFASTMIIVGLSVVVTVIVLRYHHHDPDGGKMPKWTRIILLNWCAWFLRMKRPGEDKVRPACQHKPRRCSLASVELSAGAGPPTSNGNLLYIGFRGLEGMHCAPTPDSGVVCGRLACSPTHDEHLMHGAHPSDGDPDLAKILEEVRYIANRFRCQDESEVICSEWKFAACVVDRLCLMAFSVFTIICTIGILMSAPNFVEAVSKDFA

SMILES	outcome	AC50
CCOC1Oc2ccc(OS(C)(=O)=O)cc2C1(C)C (stereo not given)	inactive	
COP(=S)(OC)Oc1ccc([N+](=O)[O-])cc1	inactive	
O=[N+]([O-])/N=C1\NCCN1Cc1ccc(Cl)nc1		10.9 µM (active)
C[C@H]1[C@H](c2ccc(Cl)cc2)SC(=O)N1C(=O)NC1CCCCC1	inactive	
COP(=S)(OC)Oc1ccc(SC)c(C)c1	inactive	

The compounds below were run against rat Vasopressin 1 Receptor (V1), Avpr1a (gene 25107) (UniProt P30560) (assay: NVS_GPCR_rV1: NovaScreen (NVS) G Protein-Coupled Receptor Assay for rat Vasopressin 1 Receptor (V1) (AID 2283316)).
Procedure, shortened: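 Radioligand binding on rat liver membranes, 1.5 h incubation, filter-based scintillation counting. Single 25 uM screen in duplicate; chemicals meeting threshold (e.g. 30% inhibition) run in concentration-response up to 50 uM.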

Sequence of rat Vasopressin 1 Receptor (V1), Avpr1a (gene 25107) (P30560 whole entry, looked up): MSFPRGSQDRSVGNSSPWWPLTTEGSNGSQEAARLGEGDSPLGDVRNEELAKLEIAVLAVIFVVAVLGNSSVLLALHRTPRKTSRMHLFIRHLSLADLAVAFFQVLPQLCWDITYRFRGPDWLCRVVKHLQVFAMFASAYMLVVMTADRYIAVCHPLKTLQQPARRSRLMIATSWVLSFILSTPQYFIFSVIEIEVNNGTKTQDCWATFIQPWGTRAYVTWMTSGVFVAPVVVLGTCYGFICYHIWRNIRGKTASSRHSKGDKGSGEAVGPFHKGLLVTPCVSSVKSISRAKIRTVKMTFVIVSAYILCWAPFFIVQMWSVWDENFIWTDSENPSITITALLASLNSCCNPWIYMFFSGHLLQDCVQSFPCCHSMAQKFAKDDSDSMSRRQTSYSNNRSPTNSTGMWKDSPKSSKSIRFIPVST

SMILES	AC50	outcome
CCCN(CCOc1c(Cl)cc(Cl)cc1Cl)C(=O)n1ccnc1	6.02 µM (active)	
Oc1cc(Cl)ccc1Oc1ccc(Cl)cc1Cl	3.23 µM (active) and 12.1 µM (active)	
Oc1ccc(Cl)cc1Cc1ccccc1	7.33 µM (active)	inactive
CC(C)(C)C(O)C(Oc1ccc(Cl)cc1)n1cncn1 (stereo not given)	3.04 µM (active) and 27.7 µM (active)	

Reference: PubChem BioAssay (EPA / NIEHS)
